Experiment in all cases: PBM; 200 nM protein, PBS
What all share (conditions): dsDNA, one strand shown

Test [1] deals with NKX2-5 (Homo sapiens, UniProt P52952 125-210, R139K).
Test [2] concerns the target T1, NKX2-4 (Homo sapiens, UniProt Q9H2Z4 175-261, P217L).
T1 sequence: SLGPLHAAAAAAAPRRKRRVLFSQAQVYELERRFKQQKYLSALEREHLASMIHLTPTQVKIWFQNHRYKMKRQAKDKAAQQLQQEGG

For test [3], the target named is T2, NKX2-4 (Homo sapiens, UniProt Q9H2Z4 175-261, T231S).
T2 sequence: T1 sequence with L43P, T57S

Test [4] deals with T3, NKX2-4 (Homo sapiens, UniProt Q9H2Z4 175-261).
T3 sequence: T1 sequence with L43P

For test [5], the target named is T4, NKX2-6 (Homo sapiens, UniProt A6NCS4 118-204).
T4 sequence: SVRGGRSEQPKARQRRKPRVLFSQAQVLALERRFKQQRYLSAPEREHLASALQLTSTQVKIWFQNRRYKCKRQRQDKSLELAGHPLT

For test [6], the target named is T5, NKX2-4 (Homo sapiens, UniProt Q9H2Z4 175-261, R246Q).
T5 sequence: T1 sequence with L43P, R72Q

Test [7] has as its target T6, NKX2-6 (Homo sapiens, UniProt A6NCS4 118-204, F151L).
T6 sequence: T4 sequence with F34L

In test [8] the target is NKX2-5 (Homo sapiens, UniProt P52952 125-210).
Test [9] addresses T7, NKX2-6 (Homo sapiens, UniProt A6NCS4 118-204, R150C).
T7 sequence: T4 sequence with R33C

In test [10] the target is NKX3-2 (Homo sapiens, UniProt P78367 192-278, P234S).
Test [11] concerns the target NKX3-2 (Homo sapiens, UniProt P78367 192-278).

Substitutions are numbered along the chain they refer to.

Sequence of NKX2-5 (Homo sapiens, UniProt P52952 125-210) (P52952 125-210): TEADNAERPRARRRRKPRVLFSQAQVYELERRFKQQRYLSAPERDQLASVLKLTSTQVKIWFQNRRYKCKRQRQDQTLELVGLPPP
Sequence of NKX2-5 (Homo sapiens, UniProt P52952 125-210, R139K) (P52952 125-210 R139K): as the sequence (P52952 125-210) above, with R15K counted along it
Sequence of NKX3-2 (Homo sapiens, UniProt P78367 192-278) (P78367 192-278): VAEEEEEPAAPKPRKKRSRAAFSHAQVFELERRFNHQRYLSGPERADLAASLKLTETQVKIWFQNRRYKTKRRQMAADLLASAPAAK
Sequence of NKX3-2 (Homo sapiens, UniProt P78367 192-278, P234S) (P78367 192-278 P234S): as the sequence (P78367 192-278) above, with P43S counted along it

ACACTTCA: the binding signal is 12.3 upbm affinity estimate (log intensity, higher = more binding, comparable within an allelic series) with NKX2-5 [1]; 12.6 upbm affinity estimate (log intensity, higher = more binding, comparable within an allelic series) with NKX2-4 [2]; 13 upbm affinity estimate (log intensity, higher = more binding, comparable within an allelic series) with NKX2-4 [3]; 12.5 upbm affinity estimate (log intensity, higher = more binding, comparable within an allelic series) with NKX2-4 [4]; 13.3 upbm affinity estimate (log intensity, higher = more binding, comparable within an allelic series) with NKX2-6 [5]; 13.1 upbm affinity estimate (log intensity, higher = more binding, comparable within an allelic series) with NKX2-4 [6]. The binding signal with NKX2-6 [7] is 10.8 upbm affinity estimate (log intensity, higher = more binding, comparable within an allelic series); in the test with NKX2-5 [8] it was 12.3 upbm affinity estimate (log intensity, higher = more binding, comparable within an allelic series).
Turning to CACTTCAG, the binding signal in the test with NKX2-5 [1] is 12.4 upbm affinity estimate (log intensity, higher = more binding, comparable within an allelic series); with NKX2-4 [2], 12.6 upbm affinity estimate (log intensity, higher = more binding, comparable within an allelic series); with NKX2-4 [3] it was 12.9 upbm affinity estimate (log intensity, higher = more binding, comparable within an allelic series); with NKX2-4 [4], 12.4 upbm affinity estimate (log intensity, higher = more binding, comparable within an allelic series); with NKX2-6 [5] it was 13.4 upbm affinity estimate (log intensity, higher = more binding, comparable within an allelic series); with NKX2-4 [6], 13.1 upbm affinity estimate (log intensity, higher = more binding, comparable within an allelic series). For the same sequence, the binding signal in the test with NKX2-6 [7] was 10.8 upbm affinity estimate (log intensity, higher = more binding, comparable within an allelic series); with NKX2-5 [8], 12.3 upbm affinity estimate (log intensity, higher = more binding, comparable within an allelic series).
For the sequence ATCGGTGG, the binding signal was 8.85 upbm affinity estimate (log intensity, higher = more binding, comparable within an allelic series) in the test with NKX2-5 [1]; 9.32 upbm affinity estimate (log intensity, higher = more binding, comparable within an allelic series) with NKX2-4 [2]; 9.63 upbm affinity estimate (log intensity, higher = more binding, comparable within an allelic series) with NKX2-4 [3]; 9.38 upbm affinity estimate (log intensity, higher = more binding, comparable within an allelic series) with NKX2-4 [4]; 9.32 upbm affinity estimate (log intensity, higher = more binding, comparable within an allelic series) with NKX2-4 [6]; 8.79 upbm affinity estimate (log intensity, higher = more binding, comparable within an allelic series) in the test with NKX2-5 [8].
As for CACTCGAA, the binding signal in the test with NKX2-5 [1] is 12 upbm affinity estimate (log intensity, higher = more binding, comparable within an allelic series); with NKX2-4 [2] it was 12.5 upbm affinity estimate (log intensity, higher = more binding, comparable within an allelic series); with NKX2-4 [3], 13 upbm affinity estimate (log intensity, higher = more binding, comparable within an allelic series); with NKX2-4 [4] it was 12.5 upbm affinity estimate (log intensity, higher = more binding, comparable within an allelic series); with NKX2-4 [6], 13.1 upbm affinity estimate (log intensity, higher = more binding, comparable within an allelic series); in the test with NKX2-5 [8], 11.9 upbm affinity estimate (log intensity, higher = more binding, comparable within an allelic series).
For GTCAAGTA, the binding signal in the test with NKX2-5 [1] is 12.3 upbm affinity estimate (log intensity, higher = more binding, comparable within an allelic series); with NKX2-4 [2] it was 12.5 upbm affinity estimate (log intensity, higher = more binding, comparable within an allelic series); with NKX2-4 [3] it was 12.8 upbm affinity estimate (log intensity, higher = more binding, comparable within an allelic series); in the test with NKX2-4 [4], 12.3 upbm affinity estimate (log intensity, higher = more binding, comparable within an allelic series); in the test with NKX2-6 [5], 13.4 upbm affinity estimate (log intensity, higher = more binding, comparable within an allelic series); with NKX2-4 [6], 13 upbm affinity estimate (log intensity, higher = more binding, comparable within an allelic series). For the same sequence, the binding signal is 10.5 upbm affinity estimate (log intensity, higher = more binding, comparable within an allelic series) with NKX2-6 [7] and 12.2 upbm affinity estimate (log intensity, higher = more binding, comparable within an allelic series) in the test with NKX2-5 [8].
With TACCGGTA, the binding signal in the test with NKX2-5 [1] was 8.84 upbm affinity estimate (log intensity, higher = more binding, comparable within an allelic series); with NKX2-4 [2], 9.99 upbm affinity estimate (log intensity, higher = more binding, comparable within an allelic series); with NKX2-4 [3], 10.1 upbm affinity estimate (log intensity, higher = more binding, comparable within an allelic series); with NKX2-4 [4], 9.94 upbm affinity estimate (log intensity, higher = more binding, comparable within an allelic series); with NKX2-4 [6], 10.1 upbm affinity estimate (log intensity, higher = more binding, comparable within an allelic series); with NKX2-5 [8], 8.86 upbm affinity estimate (log intensity, higher = more binding, comparable within an allelic series).
As for CAAGTACC, the binding signal was 12.5 upbm affinity estimate (log intensity, higher = more binding, comparable within an allelic series) with NKX2-5 [1]; 12.4 upbm affinity estimate (log intensity, higher = more binding, comparable within an allelic series) with NKX2-4 [2]; 12.8 upbm affinity estimate (log intensity, higher = more binding, comparable within an allelic series) with NKX2-4 [3]; 12.4 upbm affinity estimate (log intensity, higher = more binding, comparable within an allelic series) with NKX2-4 [4]; 11.6 upbm affinity estimate (log intensity, higher = more binding, comparable within an allelic series) in the test with NKX2-6 [9]; 12.9 upbm affinity estimate (log intensity, higher = more binding, comparable within an allelic series) in the test with NKX2-4 [6]. The binding signal was 12.5 upbm affinity estimate (log intensity, higher = more binding, comparable within an allelic series) with NKX3-2 [10]; 12.3 upbm affinity estimate (log intensity, higher = more binding, comparable within an allelic series) with NKX2-5 [8]; 12.6 upbm affinity estimate (log intensity, higher = more binding, comparable within an allelic series) in the test with NKX3-2 [11].
Regarding ACACTTGA, the binding signal is 13 upbm affinity estimate (log intensity, higher = more binding, comparable within an allelic series) with NKX2-5 [1]; 12.7 upbm affinity estimate (log intensity, higher = more binding, comparable within an allelic series) in the test with NKX2-4 [2]; 13.2 upbm affinity estimate (log intensity, higher = more binding, comparable within an allelic series) with NKX2-4 [3]; 12.6 upbm affinity estimate (log intensity, higher = more binding, comparable within an allelic series) with NKX2-4 [4]; 12 upbm affinity estimate (log intensity, higher = more binding, comparable within an allelic series) in the test with NKX2-6 [9]; 13.9 upbm affinity estimate (log intensity, higher = more binding, comparable within an allelic series) with NKX2-6 [5]. The binding signal with NKX2-4 [6] was 13.4 upbm affinity estimate (log intensity, higher = more binding, comparable within an allelic series); with NKX2-6 [7], 11.4 upbm affinity estimate (log intensity, higher = more binding, comparable within an allelic series); with NKX2-5 [8] it was 12.9 upbm affinity estimate (log intensity, higher = more binding, comparable within an allelic series).
Regarding CGTGCGGC, the binding signal is 8.72 upbm affinity estimate (log intensity, higher = more binding, comparable within an allelic series) with NKX2-5 [1]; 9.48 upbm affinity estimate (log intensity, higher = more binding, comparable within an allelic series) with NKX2-4 [2]; 9.35 upbm affinity estimate (log intensity, higher = more binding, comparable within an allelic series) in the test with NKX2-4 [3]; 9.44 upbm affinity estimate (log intensity, higher = more binding, comparable within an allelic series) with NKX2-4 [4]; 9.47 upbm affinity estimate (log intensity, higher = more binding, comparable within an allelic series) with NKX2-4 [6]; 8.8 upbm affinity estimate (log intensity, higher = more binding, comparable within an allelic series) with NKX2-5 [8].

Source of the values: paper PMC11006913.
